High-throughput results from PubChem BioAssay.
An excerpt weighted towards active compounds, which were near 9.4% of everything screened.
Pf growth 48h: P. falciparum growth inhibition at 48 hours (one generation). 310,000 tested, 5.9% active. Potency, µM (highest dose often 28.7 µM), usual class: inhibitors. P. falciparum luciferase growth in erythrocytes, 48 h
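Firefly luciferase activity from engineered P. falciparum reports growth; inhibitors lower the luminescent signal. Cultures contained 2% hematocrit erythrocytes at 0.1% final parasitemia.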
Pf growth 96h: P. falciparum growth inhibition at 96 hours | P. falciparum luciferase reporter growth, 96 h | Potency, µM (titrated, usually from 28.7 µM), hits mostly inhibitors | 320,000 tested, 6.9% active | AID 504834
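96 h incubation, 37 C, 5% CO2, of luciferase-reporter P. falciparum-infected RBCs (2% hematocrit, 0.05% parasitemia final) with test compounds; endpoint luminescence.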
AMA1 RON2 block: disrupts binding of P. falciparum AMA1 to RON2 | AlphaScreen AMA1-biotinylated RON2 peptide binding | Potency, µM (top dose mostly 58.2 µM), usual class: inhibitors | 360,000 tested, 0.2% active; also: nearly all actives have a fitted effect of over 45% in size
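AMA1 (3D7) with his tag at 25 nM final met compounds first, then biotinylated RON2 peptide at 25 nM; detection used donor plus acceptor beads, 10 µg/mL apiece, read by AlphaScreen after 30 min at room temperature.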
SARS PLpro yeast: SARS-CoV PLP inhibition in yeast. AID 485353. Potency, µM (top dose mostly 32.9 µM), actives largely listed as activators. S. cerevisiae expressing SARS-CoV PLpro, growth rescue. 330,000 tested, 0.19% active; calls by dose curve; also: nearly all actives have a fitted effect of over 55% in size
A number is an active result. Unless noted, calls follow the shape of the dose curve; as a rule, active = well fitted curve in the direction sought with a large enough effect; inconclusive = small, poorly fitted or top-dose-only effect, or another doubt; inactive = no such curve, though single readings can be large; an effect the other way counts as inactive or inconclusive.

Cc1ccc(NC(=O)C2CC(=O)NC(Nc3cccc(C)c3)=N2)cc1 (stereo not given) was read as Pf growth 48h inactive, Pf growth 96h 2.1µM, AMA1 RON2 block inactive and SARS PLpro yeast inactive.
`Cc1ccccc1NC(=O)CSc1ccc(-c2cccnc2)nn1` gave Pf growth 48h inactive, Pf growth 96h 10.4µM, AMA1 RON2 block inactive and SARS PLpro yeast inactive.
`O=C(Nc1ccc(F)cc1)c1ccccc1Oc1ccc(C(F)(F)F)cc1[N+](=O)[O-]` gave Pf growth 48h 10µM, Pf growth 96h inactive, AMA1 RON2 block inactive and SARS PLpro yeast inactive.
O=C(c1cc(-c2cccs2)nn1-c1ccccc1)N1CCN(S(=O)(=O)c2ccccc2)CC1 was read as Pf growth 48h 10.4µM, Pf growth 96h 4.15µM, AMA1 RON2 block inactive and SARS PLpro yeast inactive.
For Cc1c(N(C)S(=O)(=O)c2cc(C(=O)N3CCCC3)ccc2Cl)c(=O)n(-c2ccccc2)n1C the results were Pf growth 48h 13µM, Pf growth 96h 4.7µM, AMA1 RON2 block inactive and SARS PLpro yeast inactive.
Cc1sc2ncnc(N/N=C/c3ccc(O)cc3)c2c1C was read as Pf growth 48h inactive, Pf growth 96h inconclusive, AMA1 RON2 block inactive and SARS PLpro yeast inactive.
Screening COc1cc([C@H]2c3cc4c(cc3[C@@H](O[C@H]3O[C@H]5CO[C@@H](C)O[C@H]5[C@@H](O)[C@@H]3O)[C@@H]3COC(=O)[C@H]23)OCO4)cc(OC)c1O returned Pf growth 48h 13µM and Pf growth 96h 13µM.
`CCOC(=O)C1=C[C@@H](CC)N(S(=O)(=O)c2ccc(C)cc2)[C@H]1c1ccccc1` gave AMA1 RON2 block inactive.
S=C(NCc1ccco1)N1CCN(Cc2ccc(Cl)cc2Cl)CC1 was read as Pf growth 48h inconclusive, Pf growth 96h 10µM, AMA1 RON2 block inactive and SARS PLpro yeast inactive.
`O=C(c1ccc2c(c1)OCO2)N1CCCN(C(=O)c2ccc3c(c2)OCO3)CC1` gave Pf growth 48h inactive, Pf growth 96h inconclusive, AMA1 RON2 block inactive and SARS PLpro yeast inactive.
For COc1cccc(C2(c3cccc(OC)c3)CC2C(=O)Nc2cccc3ccccc23)c1 (stereo not given) the results were Pf growth 48h 9.3µM, Pf growth 96h 5.2µM, AMA1 RON2 block inactive and SARS PLpro yeast inactive.
Screening COc1ccc(NC(=O)CCNC(=O)Cn2ccc3ccccc3c2=O)cc1OC returned Pf growth 48h inactive, Pf growth 96h inactive, AMA1 RON2 block inactive and SARS PLpro yeast inactive.
CCN(c1ccccc1)S(=O)(=O)c1cccc(C(=O)NCC(c2cccs2)N2CCOCC2)c1 (stereo not given) was read as Pf growth 48h 14.7µM, Pf growth 96h inconclusive, AMA1 RON2 block inactive and SARS PLpro yeast inactive.
`CCN(c1cccc(C)c1)S(=O)(=O)c1ccc(-c2cc(C)no2)s1` gave Pf growth 48h inconclusive, Pf growth 96h 12µM, AMA1 RON2 block inactive and SARS PLpro yeast inactive.
Cc1cc(Nc2ccc(N(C)C)cc2)n2ncnc2n1 was read as Pf growth 48h 2.3µM, Pf growth 96h inactive, AMA1 RON2 block inactive and SARS PLpro yeast inactive.
CC(=O)N1CCc2cc(S(=O)(=O)NC(CC(C)C)C(=O)N3CCCC3)ccc21 (stereo not given) was read as Pf growth 48h inactive, Pf growth 96h 12µM, AMA1 RON2 block inactive and SARS PLpro yeast inactive.
For Cc1cc(N2CCN(C)CC2)nc2ccccc12 the results were Pf growth 96h inactive, AMA1 RON2 block inactive and SARS PLpro yeast inactive.
For COc1ccc(C)c2sc(N(CCCN(C)C)C(=O)c3ccc(S(=O)(=O)N4CCc5ccccc5C4)cc3)nc12 the results were AMA1 RON2 block inactive.
Screening CCOC(=O)C(=Cc1ccc(-n2ccnc2)cc1)C(=O)OCC returned Pf growth 48h 13µM, Pf growth 96h inconclusive, AMA1 RON2 block inactive and SARS PLpro yeast inactive.
For O=C(C1CC1)N1CCc2cc(Br)cc(S(=O)(=O)NC3CCCCC3)c21 the results were Pf growth 48h 4.7µM, Pf growth 96h inconclusive, AMA1 RON2 block inactive and SARS PLpro yeast inactive.
For Cc1ccc2c(c1)S/C(=C/c1ccc[n+](C)c1)N2CCO the results were Pf growth 48h inconclusive, Pf growth 96h inactive, AMA1 RON2 block inactive and SARS PLpro yeast inactive.
`CCN(CC)S(=O)(=O)c1ccc(N2CCOCC2)c(NC(=O)c2c3c(nc4ccccc24)CCC3)c1` gave Pf growth 48h 7.4µM, Pf growth 96h 4.7µM, AMA1 RON2 block inactive and SARS PLpro yeast inactive.
`N#Cc1ccc(CSc2nnc3[nH]c(=O)cc(N)n23)cc1` gave Pf growth 48h 4.1µM, Pf growth 96h inactive, AMA1 RON2 block inactive and SARS PLpro yeast inactive.
Cn1c(N)c(C(=O)COC(=O)C2(c3cccc(F)c3)CCCC2)c(=O)n(C)c1=O was read as Pf growth 48h 7.4µM, Pf growth 96h 13µM, AMA1 RON2 block inactive and SARS PLpro yeast inactive.
For COc1ccc(OC)c(C(C(=O)NCc2ccco2)N(C(=O)Cn2nnc3ccccc32)C2CC2)c1 (stereo not given) the results were Pf growth 48h inconclusive, Pf growth 96h inconclusive, AMA1 RON2 block inactive and SARS PLpro yeast inactive.
Screening O=C(COc1ccc(Cl)cc1)NC1=NN(c2ccccc2)C(=O)C1 returned Pf growth 48h inactive, Pf growth 96h 8.3µM, AMA1 RON2 block inactive and SARS PLpro yeast inactive.
For COCCNc1cc(C)nc2ccccc12 the results were Pf growth 48h inactive, Pf growth 96h inactive, AMA1 RON2 block inactive and SARS PLpro yeast inactive.
Screening CN(C)S(=O)(=O)c1ccc(N2CCCC2)c(C(=O)NNC(=O)c2ccc(Br)cc2)c1 returned Pf growth 48h inactive, Pf growth 96h inactive, AMA1 RON2 block inactive and SARS PLpro yeast inactive.
CCOC(=O)c1c(C)[nH]c(C(=O)C(C)OC(=O)c2ccc(NC(=O)CC#N)cc2)c1C (stereo not given) was read as Pf growth 48h 8.3µM, Pf growth 96h 10µM, AMA1 RON2 block inactive and SARS PLpro yeast inactive.
For Cc1cc(C(=O)COC(=O)c2ccc(N)cc2)c(C)n1-c1c(C)n(C)n(-c2ccccc2)c1=O the results were Pf growth 48h inactive, Pf growth 96h inconclusive, AMA1 RON2 block inactive and SARS PLpro yeast inactive.
Screening CC(C)[C@H](NC(=O)c1cccc(S(=O)(=O)N2CCOCC2)c1)C(=O)Nc1nc2ccccc2s1 returned Pf growth 48h 14.7µM, Pf growth 96h 10.4µM, AMA1 RON2 block inactive and SARS PLpro yeast inactive.
Cc1cccc(NC(=O)c2ccco2)c1C was read as Pf growth 48h inactive, Pf growth 96h 10µM, AMA1 RON2 block inactive and SARS PLpro yeast inactive.
Screening CC(=O)OC1CC(C)N(C(=O)c2ccccc2)c2ccc(C)cc21 (stereo not given) returned Pf growth 48h inactive, AMA1 RON2 block inactive and SARS PLpro yeast inactive.
For CCOC(=O)Cn1nnnc1C(C(C)C)N(Cc1cc2c(C)cc(C)cc2[nH]c1=O)C1CCCC1 (stereo not given) the results were Pf growth 48h 6.6µM, Pf growth 96h inactive, AMA1 RON2 block inactive and SARS PLpro yeast inactive.
Screening N#Cc1c(N)nc2c(c1-c1cccs1)CCCC2 returned Pf growth 48h inactive, Pf growth 96h inactive, AMA1 RON2 block inactive and SARS PLpro yeast inactive.
`CC1CCCN(C(=O)COC(=O)COc2ccc(Cl)cc2)C1` (stereo not given) gave AMA1 RON2 block inactive and SARS PLpro yeast inactive.
